The panel holds about 83,000 compounds, 20% with a hit somewhere; the sample as a whole holds those more often.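 Single-concentration screen, 48 h exposure, 96-well plates. Endpoint: percent growth. Below 10 = active.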 Unmarked numbers belong to inactive results. Calls of active or inactive are those of the source.
Tested on: T-47D breast
Experiment: NCI-60 one-dose screen, 48 h (100 = growth as untreated, 0 = no growth, -100 = all killed)
Settings: 10 µM unless noted

Row | Compound | growth
1 | CCNc1cc2c(cc1Br)-c1ccccc1C2=O | 34.4%
2 | Cn1cc(-c2noc(-c3cn(C)c4ncccc34)n2)c2cc(Cl)ccc21 | 54.2%
3 | N#Cc1ccc(-c2ccc(COc3ccc(CC4SC(=O)NC4=O)cc3)cc2)cc1 (centres undefined) | 35.8%
4 | O=C(N[C@@H]1CCCc2ccccc21)[C@H](CCC(=O)N1CCN(C2CCCCC2)CC1)N1C(=O)[C@@H](N2C(=O)OC[C@@H]2c2ccccc2)[C@H]1/C=C/c1ccccc1 | 44.4%
5 | CCOC(=O)/C(C#N)=C(\C)CCc1ccccc1 | 98.9%
6 | COc1ccc(C(=O)CSc2nccc(Nc3ccc(C(=O)O)cc3)n2)cc1 | 102%
7 | O=C(NCCCCCCCNC(=O)OCc1ccc2c(Cl)cc(Cl)c(O)c2n1)OCc1ccc2c(Cl)cc(Cl)c(O)c2n1 | -62.5% (active)
8 | CCN(CCO)CCC(=O)c1ccc([N+](=O)[O-])cc1 | 90.6%
9 | CCOC(=O)COc1c(C)cc(SSc2cc(C)c(OCC(=O)OCC)c(C)c2)cc1C | 91.3%
10 | CC(C)C1=NOC(=O)C1=Cc1cn(-c2ccco2)nc1-c1ccccc1 | 49%
11 | CCOC(=O)Nc1ccc2c(c1)/C(=N\NC(=S)NC)c1ccccc1-2 | 66.7%
12 | COc1ccc(/C=C(/C(=O)c2ccc(Cl)cc2)C(=O)C(F)(F)F)cc1 | 90.3%
13 | O=[N+]([O-])c1cccc(N=NNc2cccc([N+](=O)[O-])c2)c1 | 76.3%
14 | COc1ccc2c(c1)c(-c1noc(-c3cn(C)c4ncc(F)cc34)n1)cn2C | 76.8%

Source: PubChem BioAssay (NCI)
